From PubChem BioAssay
In the library only some 2.9% were active in any assay of this set; here they are far more common.
APOBEC3G inh – inhibitors of human APOBEC3G DNA deaminase | AID 493012 | Q9HC16 | inhibition, % at 20 µM | recombinant A3G, ssDNA deamination FAM/TAMRA fluorescence | hit rate 0.28% among 330,000;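 active means inhibition of at least 40% at 20 µM, with no more than 30% in the related APOBEC3A deaminase screen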;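 further: plate controls were DMSO wells with A3G for no effect and wells lacking A3G enzyme for full effect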
Target sequence (Q9HC16 whole entry, looked up): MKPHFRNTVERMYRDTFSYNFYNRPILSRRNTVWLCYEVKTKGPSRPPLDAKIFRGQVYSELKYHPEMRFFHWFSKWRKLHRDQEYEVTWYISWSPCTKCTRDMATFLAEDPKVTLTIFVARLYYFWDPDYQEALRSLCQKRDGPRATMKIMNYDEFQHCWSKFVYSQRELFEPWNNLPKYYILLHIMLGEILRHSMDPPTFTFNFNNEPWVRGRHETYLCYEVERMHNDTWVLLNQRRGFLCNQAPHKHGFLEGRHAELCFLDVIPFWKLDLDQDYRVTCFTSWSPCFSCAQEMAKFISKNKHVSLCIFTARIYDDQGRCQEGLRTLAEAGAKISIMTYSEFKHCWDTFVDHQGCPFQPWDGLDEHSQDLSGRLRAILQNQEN
NadD inh – NadD (S. aureus) enzyme inhibition; purified NadD enzyme, colorimetric absorbance read-out; inhibition, % at 20 µM; hit rate 0.78% among 360,000; in the data active means inhibition above about 26%
H9c2 TAG inh – triacylglycerol accumulation inhibition. H9c2 cells, Nile Red lipid (TAG) fluorescence; cells loaded with 200 µM oleic acid. inhibition, % at 12.5 µM. hit rate 0.66% among 230,000;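 active means pattern-corrected inhibition of lipid staining of at least 50% with the nuclear-stain viability signal not falling by more than 50%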;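 further: 0% = DMSO wells and 100% = triacsin C control wells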
PfG6PD inh – PfG6PD (Plasmodium falciparum) enzyme inhibition; PfGluPho enzyme, NADPH resazurin-diaphorase fluorescence; inhibition, % at 20 µM; hit rate 0.78% among 350,000; AID 504690;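 active means inhibition reaching at least a set limit at 20 µM in the primary screen, cut at about 59% in these data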;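 further: 0% = DMSO wells with substrate and 100% = DMSO wells lacking glucose-6-phosphate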
APOBEC3A inh – blocks human APOBEC3A ssDNA deamination; hit rate 0.41% among 330,000; recombinant A3A, FAM/TAMRA ssDNA deamination fluorescence; inhibition, % at 20 µM; AID 493011;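 active means at least 40% inhibition at 20 µM here, with at most 30% in a related deaminase screen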;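 further: plate controls were A3A with DMSO for no effect and wells lacking A3A enzyme for full effect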
Target sequence (P31941 whole entry, looked up): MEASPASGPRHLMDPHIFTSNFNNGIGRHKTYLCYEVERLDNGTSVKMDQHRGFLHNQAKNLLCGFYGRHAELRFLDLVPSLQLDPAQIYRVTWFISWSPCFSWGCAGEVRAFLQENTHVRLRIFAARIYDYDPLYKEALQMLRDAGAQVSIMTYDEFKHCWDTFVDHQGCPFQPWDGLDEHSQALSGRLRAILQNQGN
Cardio protect – myocardial damage modulation in H9c2 cells | hit rate 0.63% among 360,000 | protection from H2O2 cell death, % at 20 µM | H9c2 cardiomyocytes, H2O2 injury protection, ATPLite, 2 h;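 active means compounds giving at least 50% protection of heart cells from peroxide-induced death in the single-dose screen, raw or plate-pattern-corrected value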;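 further: 0% = DMSO wells with peroxide and 100% = DMSO wells without peroxide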
* marks the source's active call; other numbers are inactive results; · = no result shown.

SMILES	APOBEC3G inh	NadD inh	H9c2 TAG inh	PfG6PD inh	APOBEC3A inh	Cardio protect
COc1cc(/C=C/c2nnc3c4ccccc4ncn23)cc(OC)c1OC	3	-3	·	7	1	68*
CC(=O)Nc1cc(-c2cccc(C(=O)N(C)C)c2)cn2c(-c3ccccc3)cnc12	·	9	7	·	·	19
COc1ccc(Cc2c(-c3ccc(OC)c(OC)c3)nc3ccc(C)cn23)c(C)c1	·	1	·	·	·	2
CN(CCC1CCOCC1)C(=O)CC1C(=O)NCCN1Cc1c(F)cccc1Cl (stereo not drawn)	4	6	-7	-12	1	-2
COc1cc2oc3ccc(C#Cc4ccc(N)cc4)cc3c(=O)c2cc1OC	·	-4	26	13	·	57*
CC1CN(C(=O)c2ccc(NS(=O)(=O)c3ccc(C(C)(C)C)cc3)cc2)CC(C)O1 (stereo not drawn)	-3	-4	0	-12	0	-4
CCCC(=O)Oc1ccc2c(C)cc(=O)oc2c1	-5	-8	·	-6	-2	42
Clc1ccc(OCc2nnc3n2CCCCC3)c(Cl)c1	-7	-1	4	1	-3	-7
O=S(=O)(c1ccc(C2CCCCC2)cc1)N1CCN(c2ncccn2)CC1	0	-2	·	-5	-2	-12
O=C(CC(C(=O)c1ccccc1)c1ccccc1)c1ccccc1 (stereo not drawn)	·	-4	-8	4	·	56*
O=C(O)CCSc1nnc(COc2cccc3ccccc23)n1-c1cccc(Cl)c1	-8	7	-7	-3	-5	3
COc1ccc(NC(=O)CSc2nnnn2C2CCCC2)cc1S(=O)(=O)N1CCOCC1	·	-1	-10	8	·	-2
CCOC(=O)Nc1nc(-c2ccccc2)c(C(=O)c2ccc(Cl)cc2)s1	-3	-3	59*	-31	-2	7
NC(=O)c1ccc(NC(=O)COC(=O)c2ccc(Br)o2)cc1	-3	3	1	0	3	-12
COc1ccc(O)c(/C=N/Nc2nc(C)cc(-c3ccccc3)n2)c1	-7	4	13	3	-6	66*
CC1(C)CC(=O)C2=C(C1)N(CCN1CCOCC1)C1=C(C(=O)CC(C)(C)C1)C2c1ccc(Cl)cc1	-7	5	32	23	-1	52*
O=c1cc(-c2ccncc2)oc2ccccc12	-4	2	-3	-25	-3	53*
O=C(CSc1nc2ccccc2c(=O)[nH]1)c1ccccc1	-1	0	·	12	9	51*
c1ccc(-n2ncc3c(N4CCN(CCOc5cccc6ccccc56)CC4)ncnc32)cc1	-7	7	27	10	-5	-17
Cc1sc2nc(SCC(=O)N(C)C)[nH]c(=O)c2c1C	0	0	5	9	2	73*
COc1cc(/C=C(\C#N)c2nc3ccc(C)cc3[nH]2)c([N+](=O)[O-])cc1OC	-2	1	2	20	-1	85*
Clc1ccc(C2NCCc3sccc32)cc1 (stereo not drawn)	1	-7	7	-3	-3	9
CC(=O)N1CCN(C(=O)CCN(c2ccccc2)S(=O)(=O)c2ccc(C)cc2)CC1	-1	1	-2	4	2	-3
CN(Cc1cccc(C(F)(F)F)c1)C(=O)[C@H]1O[C@@H](n2ccc(N)nc2=O)[C@H](O)[C@@H]1O	·	-3	·	·	·	1
CN(CC(=O)Nc1c(Cl)cccc1Cl)C(=O)Cn1[nH]c(=O)c2ccccc2c1=O	-4	5	38	6	-4	76*
SMILES	APOBEC3G inh	NadD inh	H9c2 TAG inh	PfG6PD inh	APOBEC3A inh	Cardio protect
O=C(CCc1nc2ccccc2c(=O)[nH]1)NCC(=O)Nc1ccc(F)c(F)c1	-8	0	-5	-5	-2	59*
C#CCOc1nc(Nc2cccc([N+](=O)[O-])c2)nc(OCC#C)n1	-9	-9	7	3	-3	56*
O=C(Nc1cccc(C(F)(F)F)c1)c1ccc2nc(-c3ccco3)c(-c3ccco3)nc2c1	39	65*	16	41	37	8
CCCCCCCCC(=O)NNC(=O)c1c(O)c2ccccc2n(CCC)c1=O	-7	-2	·	-44	-3	2
C=CC(=O)Nc1ccc(CN2C(=O)N(c3c(Cl)c(OC)cc(OC)c3Cl)Cc3cnc(NCCCCN(CC)CC)nc32)cc1	-5	19	66*	53	1	5
CC(C)C(=O)Nc1nc(-c2ccc3c(c2)CCN3C(=O)C2CC2)cs1	-6	-4	·	52	-2	38
CCOC(=O)C1CCN(C(c2cc3c(C)ccc(C)c3[nH]c2=O)c2nnnn2C2CCCCC2)CC1 (stereo not drawn)	-4	8	·	-5	0	57*
O=C(O)CCn1[nH]c(=O)c2ccccc2c1=O	-2	-2	-5	-20	-2	-1
C=CC[C@H](CC(=O)N(CCO)Cc1ccccc1)C(=O)N[C@H](COC(=O)[C@H](CC=C)CC(=O)OC(C)(C)C)Cc1ccccc1	-4	-11	22	18	4	8
Cc1cc(C)c2cc3c(N)c(C(=O)N4CCc5ccccc5C4)sc3nc2c1	-8	22	·	16	-6	49*
O=C(COc1ccccc1)NCC(=O)N/N=C/c1ccc(O)cc1O	-7	-2	5	-29	-8	60*
Cc1c(/C=N/NC(N)=O)c2ccccn2c1C(=O)c1ccc(F)cc1	3	-5	·	54	1	43
Cc1ccc(-n2c(C)cc(-c3csc(N)n3)c2C)cc1	-2	30*	·	20	3	-7
O=C1CN(C(=O)COc2cccc(F)c2)c2ccccc2N1	-10	·	·	·	1	·
COc1ccc(NC(=O)COC(=O)C2CC(=O)N(CCc3ccc(OC)c(OC)c3)C2)cc1Cl (stereo not drawn)	-8	-1	-5	-9	-1	4
CN(C)c1ccc(/C=C/C=C2/SC(=S)N(c3ccccc3)C2=O)cc1	-1	43*	·	5	-5	-16
O=C(CCC1CCN(C(=O)CC2=CCCCC2)CC1)NCc1ccc(F)cc1	·	3	6	-10	·	3
CC1(C(=O)O)CCCN(C(=O)c2cc3ccccc3s2)C1 (stereo not drawn)	·	-4	-12	·	·	-1
CSc1nc2c(c(=O)[nH]c(=O)n2C)n1Cc1ccccc1Cl	-7	1	-5	11	-4	11
Cc1cccc(-c2nc3c(c(SCC(=O)N4CCOCC4)n2)Cc2c(CO)cnc(C)c2O3)c1	2	3	·	2	0	51*
O=C(N/N=C/c1ccccc1O)c1cc[n+]([O-])cc1	-5	-5	·	-49	2	54*
CC(C)(C)NC(=O)COC(=O)c1c2c(nc3ccccc13)CCC2	9	9	·	0	21	50*
C#CCOCCOCCOCCNc1nc(N2CCN(C(=O)CCCCCCCCCCNC(=O)[C@@H](CCSC)n3cc(CCO)nn3)CC2)nc(N2CCN(C(=O)CCCCCCCCCCNC(=O)[C@H](CCCN=C(N)N)n3cc(C[C@@H](C)CC)nn3)CC2)n1	-5	71*	-6	69*	-4	7
CCOC(=O)C1=C(C)OC(N)=C(C#N)C1c1ccsc1 (stereo not drawn)	-8	-7	·	-35	-2	3
